In the supplement of paper PMC6555819:

Tests used:
Test in all cases: PBM binding z-score (relative to random genomic background probes); higher = stronger binding; sequences stand for … in GC…GCGATTGACAGCGTAGAATGAAGG
[1] = system: FXR:RXRa (NR concentration 270 nM, RXRa partner concentration 90 nM)
Method in brief: (§1)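 Scanned fluorescence from custom Agilent 4×180K protein-binding microarrays was regression-normalized. Binding z-scores use random background probes as reference. Ligand-free nuclear receptor dimers were incubated on the arrays for 1 h and detected with antibodies against each partner (one per run).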

[2] = system: LXRa:RXRa (NR concentration 270 nM, RXRa partner concentration 90 nM)
Method in brief: as §1

[3] = system: LXRa homodimer (NR concentration 270 nM)
Method in brief: as §1

[4] = system: LXRb:RXRa (NR concentration 270 nM, RXRa partner concentration 90 nM)
Method in brief: as §1

[5] = system: LXRb homodimer (NR concentration 270 nM)
Method in brief: as §1

[6] = system: PPARa:RXRa (NR concentration 270 nM, RXRa partner concentration 90 nM)
Method in brief: as §1

[7] = system: PPARg:RXRa (NR concentration 180 nM, RXRa partner concentration 90 nM)
Method in brief: as §1

[8] = system: PPARg:RXRa 270nM:90nM, anti-RXR (NR concentration 270 nM, RXRa partner concentration 90 nM)
Method in brief: as §1

[9] = system: PPARg:RXRa 30nM:10nM, anti-RXR (NR concentration 30 nM, RXRa partner concentration 10 nM)
Method in brief: as §1

[10] = system: PPARg:RXRa 90nM:30nM, anti-RXR (NR concentration 90 nM, RXRa partner concentration 30 nM)
Method in brief: as §1

[11] = system: PPARg:RXRa DBDmut IVT, anti-RXR (DBD mutation: RXRa K156A/R161A, NR concentration 270 nM, RXRa partner concentration 90 nM)
Method in brief: as §1

[12] = system: PPARg:RXRa IVT, anti-PPARg (NR concentration 270 nM, RXRa partner concentration 90 nM)
Method in brief: as §1

[13] = system: PPARg DBDmut:RXRa IVT, anti-PPARg (DBD mutation: PPARg1 K132A/R137A, NR concentration 270 nM, RXRa partner concentration 90 nM)
Method in brief: as §1

[14] = system: PPARg DBDmut IVT, anti-PPARg (DBD mutation: PPARg1 K132A/R137A, NR concentration 270 nM)
Method in brief: as §1

[15] = system: PPARg homodimer (NR concentration 180 nM)
Method in brief: as §1

[16] = system: PXR:RXRa (NR concentration 270 nM, RXRa partner concentration 90 nM)
Method in brief: as §1

[17] = system: PXR homodimer (NR concentration 270 nM)
Method in brief: as §1

[18] = system: RARa:RXR (NR concentration 270 nM, RXRa partner concentration 90 nM)
Method in brief: as §1

[19] = system: RARa homodimer (NR concentration 270 nM)
Method in brief: as §1

[20] = system: RARb:RXRa (NR concentration 270 nM, RXRa partner concentration 90 nM)
Method in brief: as §1

Sequence	PBM binding z-score [1]	PBM binding z-score [2]	PBM binding z-score [3]	PBM binding z-score [4]	PBM binding z-score [5]	PBM binding z-score [6]	PBM binding z-score [7]	PBM binding z-score [8]	PBM binding z-score [9]	PBM binding z-score [10]	PBM binding z-score [11]	PBM binding z-score [12]	PBM binding z-score [13]	PBM binding z-score [14]	PBM binding z-score [15]	PBM binding z-score [16]	PBM binding z-score [17]	PBM binding z-score [18]	PBM binding z-score [19]	PBM binding z-score [20]
CAAACTAGGTCATAGAGGTCAAAGTCCGTGCGTA	7.25	6.71	8.36	6.15	2.33	6.49	9.13	7.74	6.17	7.92	8.2	8.54	1.02	1.45	5.21	6.75	12.4	6.77	2.28	5.12
GCGGCTGGGGCATCAGCAGGTTACCATAACTTAA	-0.5	-0.215	-0.622	0.239	-0.602	0.602	-0.0151	-0.415	-0.593	-0.53	-0.444	0.118	-1.33	-0.84	0.149	0.178	-0.595	0.635	-0.988	0.966
ACAGACAGGTGAGTGAAGGCAACTCAGCTGGACG	-0.0161	-0.412	-0.593	-0.733	-0.607	-0.0544	0.543	-0.0793	-0.458	-0.591	0.534	0.283	0.108	-0.0836	-0.372	-0.299	-0.329	-0.0789	-0.354	0.403
GGAACGAGGGCTTTCGAGTTGATAGCATGGCGAT	-0.242	-0.418	-0.465	-0.655	-0.894	-0.173	0.0484	-0.127	-0.533	-0.499	0.386	-0.141	-0.402	-0.448	-0.921	0.129	-0.343	0.0983	-0.868	-0.36
CCTTACGAGTCACTGACAGGTTATAGCATTTGGA	0.777	1.14	0.907	1.29	0.779	0.873	0.529	0.102	0.331	0.375	0.816	0.0297	1.14	0.808	1.1	0.7	0.734	1.15	1.48	0.807
CAAACTAGCTCAAGGTCAAAGTCGGTTTGTGCCA	4.51	5.18	5.93	4.13	1.45	4.17	1.21	2.95	0.947	2.05	1.26	1.78	-0.371	-0.234	2.07	4.39	2.66	4.08	0.525	3.88
GGAACGAGGGCAAAGTAGATAGCATCTGTCGACG	0.832	0.557	-0.498	0.289	-0.467	1.98	2.48	2.96	0.802	2.23	4.05	3.19	-0.596	-0.605	0.234	0.482	0.16	0.38	-0.526	2.15
GCTATTAGTGGAAAGGGCAACCGAATGATTCTCG	0.118	0.287	-0.215	0.268	-0.406	1.68	1.88	3.6	1.97	3.34	0.437	0.575	0.104	-0.457	0.772	0.478	-0.0365	0.745	0.726	1.93
